High-throughput results from PubChem.
Only some compounds are listed: those with a hit (about 4.9% of all), similar ones and a draw of the others.
HSF1 inhib – HSF1 inhibitors in luciferase reporter cells, primary screen, cell-based, NIH3T3, luminescence | NIH3T3-HGL HSE-luciferase, MG132-induced, luminescence 8 h; hits give low values | activity change, negative = inhibition, % at 7.5 µM (by protocol) | AID 2098, 2009 | 300,000 tested, 0.77% active;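 active = more than half of replicate wells show activity change below -50%, luminescence cut by over half; inconclusive = some wells, but at most half, below -50%; inactive = no replicate well below -50%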;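 note: luciferase reports HSF-1 transcriptional activity via heat shock element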
MPTP inh – mitochondrial permeability transition pore inhibitors, primary screen, biochemical, isolated mouse mitochondria, absorbance; Ca2+ swelling absorbance, 30 min; inhibition, % at 10 µM; 360,000 tested, 1.4% active; AID 602449, 2012;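 active = inhibition of 50% or more, scaled per plate between neutral and stimulator controls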
HSF1 activator – HSF-1 activators, primary screen, NIH3T3-HGL cells, MG132 stress, luminescence, single point; NIH3T3-HGL HSF-1 luciferase reporter, 8 h; 100% = twice DMSO control signal; activation, % at 9 µM; 300,000 tested, 1.7% active;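 active = mean replicate activation of at least 50% with a set share of replicates each reaching 50%; inconclusive = only one of those two conditions met; inactive = mean below 50% and too few replicates reaching it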
dFosB act-1 – activators of delta FosB homodimer, primary screen, biochemical, fluorescence polarization, TAMRA-CDK5 oligo, single point; activation, % at 25 µM; purified delta FosB; percent of positive-control signal above neutral wells; 340,000 tested, 0.99% active; Protein FosB (Mus musculus), P13346;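 active = mean activation above about 17%, with every replicate also reaching it, limit read from the data, passing the limit was not always enough; inconclusive = only one of the two conditions met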
Target sequence (P13346 whole entry, looked up): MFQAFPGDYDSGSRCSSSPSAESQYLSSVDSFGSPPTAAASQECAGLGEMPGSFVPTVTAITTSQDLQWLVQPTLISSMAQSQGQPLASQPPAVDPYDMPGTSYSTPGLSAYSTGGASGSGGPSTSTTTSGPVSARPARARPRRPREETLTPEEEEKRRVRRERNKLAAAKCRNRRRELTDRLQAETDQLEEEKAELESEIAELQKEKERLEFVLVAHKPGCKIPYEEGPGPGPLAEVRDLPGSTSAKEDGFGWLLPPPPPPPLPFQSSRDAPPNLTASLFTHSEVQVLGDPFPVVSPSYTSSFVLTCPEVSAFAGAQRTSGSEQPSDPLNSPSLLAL
HSP90 refold inh – HSP90 inhibitors, primary screen, cell lysate, luminescence | Heat shock protein HSP 90 (rabbit reticulocyte lysate; luciferase refolding) | Rabbit reticulocyte lysate, luciferase refolding luminescence, 3 h | inhibition, % at 5.6 µM | 290,000 tested, 0.91% active;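 active = inhibition above the screen-wide mean plus 3 SD, computed separately per campaign, cut at about 16% in these data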;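 note: inhibitors lower the luminescence because luciferase stays unfolded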
Platelet DG rel – inhibitors of platelet dense granule secretion, primary screen, cell-based, MLPCN, human platelets | 300,000 tested, 0.22% active | inhibition, %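 (compounds screened at 7.5 µM in platelet-rich plasma)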 | human platelet-rich plasma, SFLLRN dense granule ATP release, luminescence;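 active = mean replicate score, as percent of positive control, at or above 50; inconclusive = mean below 50 but at least one replicate at or above 50; inactive = mean and every replicate below 50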
dFosB act-2 – activators of mouse delta FosB DNA binding, confirmation, biochemical, fluorescence polarization, TAMRA-CDK5 oligo, cherry-picked samples; shares compounds with dFosB act-1; purified delta FosB; normalised: neutral wells 0, positive control 100; activation, % at 24.9 µM; 2,400 tested, under 10 active; AID 588690, 2011;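 active = highest replicate activation at or above 34% and every replicate reaching that threshold; inconclusive = meets only one of the two criteria; inactive = meets neither criterion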;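 note: higher polarization means more probe DNA bound by delta FosB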
Numbers stand for hits; – = inactive; ? = inconclusive; · = no result shown.

SMILES	HSF1 inhib	MPTP inh	HSF1 activator	dFosB act-1	HSP90 refold inh	Platelet DG rel	dFosB act-2
O=C(Nc1ccc(F)cc1)c1cccc(N2C(=O)c3ccccc3C2=O)c1	–	–	–	35	–	–	–
CCCN(CC(=O)Nc1ccc(F)c(F)c1F)C(=O)CCc1nc2ccccc2c(=O)[nH]1	–	–	–	40.1	·	–	–
COc1ccc(C(=O)NC(=S)N2CCN(c3ccccc3O)CC2)cc1	·	–	·	–	·	·	·
O=C(Nc1nncs1)c1cc2c(s1)CCC2	–	–	–	–	–	–	·
CN1CCN(S(=O)(=O)c2ccc(N3CCN(c4ccccc4Cl)CC3)nc2)CC1	·	–	·	–	·	·	·
CC1=C(C)CC(C(=O)NNC(=O)c2cccc(Cl)c2)C(C(=O)O)C1 (configuration not stated)	–	–	–	–	–	–	·
O=C(CN1C(=O)S/C(=C\c2ccccn2)C1=O)Nc1ccc(F)cc1	·	–	·	48	–	·	–
CCc1ccc(C(C)NC(=S)NC2CCCCC2)cc1 (configuration not stated)	–	–	–	–	–	–	·
O=C(O)c1ccc(/C=N/Nc2nc3ccccc3[nH]2)cc1	–	–	–	25	–	–	–
Cc1cccc(NC(=O)CN2C(=O)S/C(=C\c3ccccn3)C2=O)c1	–	–	–	41	–	–	–
NC(=O)Cn1cc(/C=N/NC(=O)c2ccc(Cn3cc(Cl)cn3)o2)c(-c2ccccc2)n1	·	–	·	36	–	·	–
O=C(COC(=O)/C=C/c1cccc(C(F)(F)F)c1)NC(=O)NCc1ccccc1	·	–	·	24.5	·	·	–
Cc1cc(NC(=O)Nc2cc(Cl)sc2Cl)no1	–	–	–	–	–	–	·
O=[N+]([O-])c1cccc(NC(=S)Nc2nc(-c3ccc(Cl)cc3Cl)cs2)c1	–	·	–	·	–	–	·
CC1CCN(S(=O)(=O)c2ccc(C(=O)Nc3sccc3C(N)=O)cc2)CC1	–	–	–	53	–	–	–
O=C(CN1C(=O)S/C(=C\c2ccccn2)C1=O)Nc1ccccc1	·	–	·	61	–	·	–
CCOC(=O)c1c(NC(=O)CSc2nc3ccccc3[nH]2)sc2c1CC(C)(C)NC2(C)C	–	–	–	–	·	–	·
COc1ccc(/C=C/C(=O)OCC(=O)Nc2cc(C(F)(F)F)ccc2Cl)cc1	–	–	–	30.8	–	–	–
COCCn1c(=NC(=O)c2cc3ccccc3oc2=O)sc2cc(S(N)(=O)=O)ccc21	–	–	–	?	–	–	·
COc1ccc(S(=O)(=O)N2CCN(C(=O)N3CCOCC3)C2C)cc1 (configuration not stated)	–	–	–	–	–	–	·
O=C(CNC(=O)c1cccc(N2C(=O)c3ccccc3C2=O)c1)Nc1ccc(F)c(F)c1	·	–	·	33	·	·	–
COc1ccc(N2CCN(C(=O)CCNS(=O)(=O)c3ccc4c(c3)CCC(=O)N4)CC2)cc1	·	–	·	–	–	·	·
O=C(Nc1ccc2ccccc2n1)c1ccccc1	–	–	–	–	–	–	·
O=S(=O)(Cc1ccccc1)c1ccccc1-c1nnc(-c2ccccc2)o1	–	–	–	32	–	–	–
O=C(CSc1ccc2nnc(-c3ccccn3)n2n1)Nc1ccc(F)cc1F	–	–	–	–	–	–	·
SMILES	HSF1 inhib	MPTP inh	HSF1 activator	dFosB act-1	HSP90 refold inh	Platelet DG rel	dFosB act-2
COc1ccc(-c2nc(Cc3ccc(Cl)cc3)no2)cc1OC	–	–	–	50	–	–	–
O=S1(=O)CC(N2CCCCC2)C1CN1CCCCC1 (configuration not stated)	·	–	·	·	·	·	·
Nc1nc(SCc2ccc(Cl)cc2Cl)nc2nc3c(cc12)CCCC3	–	–	–	–	–	–	·
Cc1ccc(C)c(N(CC(=O)NCc2ccco2)C(=O)CCC(=O)Nc2nccs2)c1	–	–	–	–	–	–	·
Cc1ccc(-c2nc(SC(C)C(=O)N3CCCC3)n[nH]2)cc1 (configuration not stated)	–	–	–	–	·	–	·
O=C(OCc1ccccc1)N1C[C@H](O)[C@H](O)C[C@@H]1c1c(Cl)cccc1Br	·	–	·	·	·	·	·
CCOC(=O)c1ccc(NC(=O)C(=O)NCc2ccc(/C=C(/C#N)C(=O)NCCOC)o2)cc1	–	–	–	23	–	–	–
Cc1ccc(-n2c(O)c(C=NCc3ccccn3)c3ccccc3c2=O)cc1	–	–	–	26	–	–	–
COC(=O)C[C@@H]1CC[C@@H](NS(=O)(=O)c2ccc(OC)cc2)[C@@H](CO)O1	·	–	·	·	·	·	·
COc1cc2[nH]c(=O)n(Cc3ccc(C(=O)N4CCC(N5CCCCC5)CC4)cc3)c(=O)c2cc1OC	–	–	–	34	–	–	–
COc1nc(-c2ccc(Cl)cc2)ccc1-c1noc(-c2ccco2)n1	–	–	–	30	–	–	–
CC(=O)NC12CC3CC(C1)CC(C(=O)OCC(=O)NC(=O)c1cccn1C)(C3)C2	–	–	–	–	–	–	·
COC(=O)[C@]12CCCCC=C1N(CCc1ccc(OC)c(OC)c1)C(=O)[C@H](CC(=O)NCc1cccc(C(F)(F)F)c1)C2	·	–	·	·	·	·	·
CC(C)c1nc2cc(C(=O)N3CCN(c4cnccn4)CC3)ccc2o1	–	–	–	–	–	–	·
COc1cccc(C(=O)CSc2nccn2C)c1	–	–	–	–	–	–	·
CC(=O)Nc1cc2cc(NS(=O)(=O)c3ccc(Cl)cc3)ccc2oc1=O	–	–	–	93	–	–	–
Cc1cc(C(=O)CN2C(=O)C(=O)N(Cc3ccccc3)C2=O)c(C)n1-c1ccccc1F	–	–	–	–	–	–	·
CN1CCN(S(=O)(=O)c2cccc(C(=O)Oc3ccc(C(C)(C)C)cc3)c2)CC1	–	–	–	23	·	–	–
O=C(COC(=O)/C=C/c1cccc(C(F)(F)F)c1)NC(c1ccccc1)c1ccccc1	–	–	–	26.3	–	–	–
COc1ccc(C(=O)C2CCCN(Cc3c(F)ccc(F)c3F)C2)c(OC)c1 (configuration not stated)	–	–	–	–	–	–	·
O=C(CSc1ncnc2c1oc1ccccc12)Nc1nc2ccccc2s1	–	–	–	33	–	–	–
